# From paper PMC5540273 (PLoS ONE, 2017)
# Values joined by “and” are separate entries in the source; they are usually repeats but may differ in a detail not shown here. Equal entries are not always repeated. Where two headings read alike, the source gives them in different places.
# Tests used:
# [1] = tested on: HUNK; settings: concentration: 1 μM, replicates: in singlicate; n = 1
# [2] = tested on: ICK; settings: n = 1
# [3] = tested on: IGF1R; settings: n = 1
# [4] = tested on: T1, IKK-alpha; settings: n = 1
# T1 construct: gene CHUK
# [5] = tested on: T2, IKK-beta; settings: n = 1
# T2 construct: gene IKBKB
# [6] = tested on: T3, IKK-epsilon; settings: n = 1
# T3 construct: gene IKBKE
# [7] = tested on: INSRR; settings: n = 1
# [8] = tested on: INSR; settings: n = 1
# [9] = tested on: IRAK1; settings: n = 1
# [10] = tested on: IRAK3; settings: concentration: 1 μM, replicates: in singlicate; n = 1
# [11] = tested on: IRAK4; settings: n = 1
# [12] = tested on: ITK; settings: n = 1
# [13] = tested on: JAK1(JH1domain-catalytic); settings: n = 1
# [14] = tested on: JAK1(JH2domain-pseudokinase); settings: concentration: 1 μM, replicates: in singlicate; n = 1
# [15] = tested on: JAK2(JH1domain-catalytic); settings: n = 1
# [16] = tested on: JAK3(JH1domain-catalytic); settings: concentration: 1 μM, replicates: in singlicate; n = 1
# [17] = tested on: T4, JNK1; settings: n = 1
# T4 construct: gene MAPK8
# [18] = tested on: T5, JNK2; settings: n = 1
# T5 construct: gene MAPK9
# [19] = tested on: T6, JNK3; settings: n = 1
# T6 construct: gene MAPK10
# [20] = tested on: KIT-autoinhibited; settings: n = 1
# [21] = concentration: 1 μM, replicates: in singlicate
# [22] = concentration: 1 μM,replicates: in singlicate, 1 µM
# 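Also: KINOMEscan kinase panel screen.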
compound,measurement,setting,value
C[C@@H]1CCCCN1c1cc(-c2ccc3c(N)n[nH]c3c2)nc(N)n1 [GSK2258759],%Inh,[1],0%
same,%Inh,[2]; [21],11%
same,%Inh,[3]; [21],4%
same,%Inh,[4]; [21],0%
same,%Inh,[5]; [21],7%
same,%Inh,[6]; [21],43%
same,%Inh,[7]; [21],0%
same,%Inh,[8]; [21],6%
same,%Inh,[9]; [21],4%
same,%Inh,[10],0%
same,%Inh,[11]; [21],0%
same,%Inh,[12]; [21],0%
same,%Inh,[13]; [21],8%
same,%Inh,[14],0%
same,%Inh,[15]; [21],0%
same,%Inh,[16],0%
same,%Inh,[17]; [21],0%
same,%Inh,[18]; [21],10%
same,%Inh,[19]; [21],0%
same,%Inh,[20]; [21],0%
CC(=O)Nc1nc2cnc(Nc3cc(NC(=O)c4cccc(CCC#N)c4)ccc3C)nc2s1,%Inh,[1],0%
same,%Inh,[2]; [21],0%
same,%Inh,[3]; [21],0%
same,%Inh,[4]; [21],10%
same,%Inh,[5]; [21],0%
same,%Inh,[6]; [21],33%
same,%Inh,[7]; [21],0%
same,%Inh,[8]; [21],34%
same,%Inh,[9]; [21],19%
same,%Inh,[10],21%
same,%Inh,[11]; [21],15%
same,%Inh,[12]; [21],3%
same,%Inh,[13]; [21],3%
same,%Inh,[14],9%
same,%Inh,[15]; [21],22%
same,%Inh,[16],0%
same,%Inh,[17]; [21],0%
same,%Inh,[18]; [21],0%
same,%Inh,[19]; [21],0%
same,%Inh,[20]; [21],11%
Cc1ccc(-c2cc(-c3c[nH]nc3-c3ccccn3)ccn2)cc1 [GW684088],%Inh,[1],1%
same,%Inh,[2]; [21],0%
same,%Inh,[3]; [21],36%
same,%Inh,[4]; [21],0%
same,%Inh,[5]; [21],0%
same,%Inh,[6]; [21],9%
same,%Inh,[7]; [21],0%
same,%Inh,[8]; [21],0%
same,%Inh,[9]; [21],0%
same,%Inh,[10],7%
same,%Inh,[11]; [21],0%
same,%Inh,[12]; [21],0%
same,%Inh,[13]; [21],12%
same,%Inh,[14],1%
same,%Inh,[15]; [21],0%
same,%Inh,[16],0%
same,%Inh,[17]; [21],29%
same,%Inh,[18]; [21],36%
same,%Inh,[19]; [21],53%
same,%Inh,[20]; [21],2%
CSc1nn2c(=O)cc(N3CCOCC3)nc2n1Cc1cccc(C(F)(F)F)c1C [GSK2363608],%Inh,[1],0%
same,%Inh,[2]; [22],0% and 12%
same,%Inh,[3]; [22],0% and 7%
same,%Inh,[4]; [22],2% and 3%
same,%Inh,[5]; [22],26% and 22%
same,%Inh,[6]; [22],0% and 13%
same,%Inh,[7]; [22],0% and 8%
same,%Inh,[8]; [22],6% and 0%
same,%Inh,[9]; [22],5% and 21%
same,%Inh,[10],0%
same,%Inh,[11]; [22],12% and 18%
same,%Inh,[12]; [22],2% and 12%
same,%Inh,[13]; [22],13% and 30%
same,%Inh,[14],0%
same,%Inh,[15]; [22],100% and 0%
same,%Inh,[16],0%
same,%Inh,[17]; [22],2% and 16%
same,%Inh,[18]; [22],15% and 5%
same,%Inh,[19]; [22],7% and 3%
same,%Inh,[20]; [22],2% and 0%
Cc1cc(NCC(c2ccccc2)c2ccccc2)nc(NCc2ccc(C(F)(F)F)cc2)n1 [GW497681],%Inh,[1],13%
same,%Inh,[2]; [21],0%
same,%Inh,[3]; [21],27%
same,%Inh,[4]; [21],0%
same,%Inh,[5]; [21],0%
same,%Inh,[6]; [21],26%
same,%Inh,[7]; [21],0%
same,%Inh,[8]; [21],0%
same,%Inh,[9]; [21],23%
same,%Inh,[10],0%
same,%Inh,[11]; [21],8%
same,%Inh,[12]; [21],0%
same,%Inh,[13]; [21],10%
same,%Inh,[14],0%
same,%Inh,[15]; [21],0%
same,%Inh,[16],0%
same,%Inh,[17]; [21],0%
same,%Inh,[18]; [21],0%
same,%Inh,[19]; [21],0%
same,%Inh,[20]; [21],0%
CCn1c(-c2ccccn2)nc2cnccc21 [SB-736398],%Inh,[1],7%
same,%Inh,[2]; [21],9%
same,%Inh,[3]; [21],19%
same,%Inh,[4]; [21],37%
same,%Inh,[5]; [21],17%
same,%Inh,[6]; [21],0%
same,%Inh,[7]; [21],0%
same,%Inh,[8]; [21],0%
same,%Inh,[9]; [21],45%
same,%Inh,[10],100%
same,%Inh,[11]; [21],37%
same,%Inh,[12]; [21],0%
same,%Inh,[13]; [21],0%
same,%Inh,[14],0%
same,%Inh,[15]; [21],17%
same,%Inh,[16],0%
same,%Inh,[17]; [21],24%
same,%Inh,[18]; [21],19%
same,%Inh,[19]; [21],8%
same,%Inh,[20]; [21],0%
COc1ccc(C2=C(Nc3cccc(C(=O)O)c3)C(=O)NC2=O)cc1 [SB-390765],%Inh,[1],19%
same,%Inh,[2]; [21],29%
same,%Inh,[3]; [21],0%
same,%Inh,[4]; [21],16%
same,%Inh,[5]; [21],23%
same,%Inh,[6]; [21],3%
same,%Inh,[7]; [21],4%
same,%Inh,[8]; [21],13%
same,%Inh,[9]; [21],28%
same,%Inh,[10],0%
same,%Inh,[11]; [21],0%
same,%Inh,[12]; [21],0%
same,%Inh,[13]; [21],0%
same,%Inh,[14],18%
same,%Inh,[15]; [21],12%
same,%Inh,[16],0%
same,%Inh,[17]; [21],41%
same,%Inh,[18]; [21],32%
same,%Inh,[19]; [21],33%
same,%Inh,[20]; [21],14%
O=C(Nc1ccccc1)Nc1cccc(Oc2ccc3nccn3n2)c1,%Inh,[1],18%
same,%Inh,[2]; [21],0%
same,%Inh,[3]; [21],0%
same,%Inh,[4]; [21],7%
same,%Inh,[5]; [21],0%
same,%Inh,[6]; [21],0%
same,%Inh,[7]; [21],0%
same,%Inh,[8]; [21],0%
same,%Inh,[9]; [21],9%
same,%Inh,[10],1%
same,%Inh,[11]; [21],0%
same,%Inh,[12]; [21],2%
same,%Inh,[13]; [21],16%
same,%Inh,[14],5%
same,%Inh,[15]; [21],7%
same,%Inh,[16],0%
same,%Inh,[17]; [21],0%
same,%Inh,[18]; [21],0%
same,%Inh,[19]; [21],0%
same,%Inh,[20]; [21],39%
CN1C(=O)C(Nc2ccc(Cl)c(C(=O)O)c2)=C(c2ccc(Cl)cc2)C1=O [SB-404290],%Inh,[1],32%
same,%Inh,[2]; [21],20%
same,%Inh,[3]; [21],0%
same,%Inh,[4]; [21],0%
same,%Inh,[5]; [21],17%
same,%Inh,[6]; [21],0%
same,%Inh,[7]; [21],14%
same,%Inh,[8]; [21],0%
same,%Inh,[9]; [21],0%
same,%Inh,[10],0%
same,%Inh,[11]; [21],0%
same,%Inh,[12]; [21],4%
same,%Inh,[13]; [21],0%
same,%Inh,[14],17%
same,%Inh,[15]; [21],8%
same,%Inh,[16],0%
same,%Inh,[17]; [21],26%
same,%Inh,[18]; [21],2%
same,%Inh,[19]; [21],7%
same,%Inh,[20]; [21],0%
Cl.NC(=O)c1cccc(Nc2nccc(Nc3ccc(Oc4cccc(Cl)c4)c(Cl)c3)n2)c1 [GW659008],%Inh,[1],0%
same,%Inh,[2]; [21],85%
same,%Inh,[3]; [21],14%
same,%Inh,[4]; [21],3%
same,%Inh,[5]; [21],5%
same,%Inh,[6]; [21],0%
same,%Inh,[7]; [21],12%
same,%Inh,[8]; [21],6%
same,%Inh,[9]; [21],0%
same,%Inh,[10],50%
same,%Inh,[11]; [21],0%
same,%Inh,[12]; [21],0%
same,%Inh,[13]; [21],15%
same,%Inh,[14],0%
same,%Inh,[15]; [21],84%
same,%Inh,[16],0%
same,%Inh,[17]; [21],22%
same,%Inh,[18]; [21],20%
same,%Inh,[19]; [21],10%
same,%Inh,[20]; [21],0%
Cc1c(O)cccc1Nc1ccnc2ccc(C(F)(F)F)cc12.Cl [GW466413],%Inh,[1],93.4%
same,%Inh,[2]; [21],0%
same,%Inh,[3]; [21],0%
same,%Inh,[4]; [21],8%
same,%Inh,[5]; [21],0%
same,%Inh,[6]; [21],0%
same,%Inh,[7]; [21],0%
same,%Inh,[8]; [21],0%
same,%Inh,[9]; [21],0%
same,%Inh,[10],0%
same,%Inh,[11]; [21],0%
same,%Inh,[12]; [21],0%
same,%Inh,[13]; [21],0%
same,%Inh,[14],0%
same,%Inh,[15]; [21],6%
same,%Inh,[16],0%
same,%Inh,[17]; [21],21%
same,%Inh,[18]; [21],4%
same,%Inh,[19]; [21],0%
same,%Inh,[20]; [21],0%
